Measured values as given in the supplement of paper PMC10127200.
Counter-ions that a name gives are not always drawn.

Key:
Test in all cases: Euclidean distance of Cell Painting phenotypic profile (signed KS, 77 features) to DMSO centroid (dimensionless distance); 5 or 10 uM (library dependent); higher = stronger phenotypic change vs DMSO (phenoactivity)
Conditions in all cases: 48 h
786-O = tested on: 786-O
Outline: (§1)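 Library compounds were applied at 10 or 5 uM, depending on the library, with 0.1% DMSO final, for 48 h to five cancer lines and a healthy fibroblast line. After staining, cells were imaged confocally at 20X across 9 fields per well, and Harmony extracted 77 features, each scored as a signed Kolmogorov-Smirnov statistic against vehicle wells on the same plate. Phenoactivity is the Euclidean distance between each profile and the median vehicle profile, with profiles first plate-position corrected, correlation-weighted and averaged over replicates at the top dose.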

A549 = tested on: A549
Outline: as §1

DU145 = tested on: DU145
Outline: as §1

FB = tested on: FB
Outline: as §1

HEPG2 = tested on: HEPG2
Outline: as §1

OVCAR4 = tested on: OVCAR4
Outline: as §1

Compound | Euclidean distance (786-O) | Euclidean distance (A549) | Euclidean distance (DU145) | Euclidean distance (FB) | Euclidean distance (HEPG2) | Euclidean distance (OVCAR4)
CCS(=O)(=O)N1CC(CC#N)(n2cc(-c3ncnc4[nH]ccc34)cn2)C1 | 1.86 | 0.875 | 1.45 | 1.57 | 0.589 | 0.899
CC1CCc2cc(F)cc3c(=O)c(C(=O)O)cn1c23 (stereo unspecified) [Flumequine] | 1.37 | 0.57 | 1.32 | 0.897 | 0.704 | 1.44
CC(C)NC(=O)COc1cccc(-c2nc(Nc3ccc4[nH]ncc4c3)c3ccccc3n2)c1 | 2.53 | 3.23 | 3.11 | 2.67 | 1.76 | 2.43
COc1cc2nc(N3CCN(C(=O)c4ccco4)CC3)nc(N)c2cc1OC [Prazosin HCl] | 0.833 | 0.676 | 0.97 | 0.552 | 0.382 | 0.59
CCOc1ccc(Cc2cc([C@@H]3O[C@H](CO)[C@@H](O)[C@H](O)[C@H]3O)ccc2Cl)cc1 [Dapagliflozin propanediol monohydrate] | 1.02 | 0.644 | 1.02 | 0.967 | 0.649 | 0.832
N[C@@H](CCC(=O)N[C@@H](CS)C(=O)NCC(=O)O)C(=O)O [Glutathione] | 1.52 | 1.12 | 1.48 | 1.03 | 0.978 | 1.55
O=C(/C=C/c1ccc(CN(CCO)CCc2c[nH]c3ccccc23)cc1)NO [LAQ824 (Dacinostat)] | 2.61 | 4.89 | 4.56 | 3.59 | 4.12 | 3.09
C[C@H](NCc1ccc(OCc2cccc(F)c2)cc1)C(N)=O [Safinamide Mesylate] | 0.672 | 0.63 | 0.559 | 0.645 | 0.55 | 1.14
COc1cc2nc(N3CCCN(C)CC3)nc(NC3CCN(Cc4ccccc4)CC3)c2cc1OC | 4.16 | 3.99 | 3.51 | 4.73 | 4.64 | 3.6
Nc1nc2c(ncn2COC(CO)CO)c(=O)[nH]1 [Ganciclovir] | 1.56 | 0.816 | 0.888 | 1.25 | 0.883 | 3.37
NS(=O)(=O)c1cc2c(cc1Cl)N=C(CSCc1ccccc1)NS2(=O)=O [Benzthiazide] | 1.33 | 1.17 | 1.06 | 1.18 | 1.62 | 1.62
Cc1[nH]cnc1CN1CCc2c(c3ccccc3n2C)C1=O [Alosetron Hydrochloride] | 1.67 | 0.744 | 0.859 | 0.731 | 0.664 | 1.33
CCCNCC(O)COc1ccccc1C(=O)CCc1ccccc1 (stereo unspecified) [Propafenone HCl] | 1.59 | 1.51 | 1.37 | 1.36 | 0.85 | 1.26
Cc1ccnc(NS(=O)(=O)c2ccc(N)cc2)n1 [Sulfamerazine] | 1.24 | 0.793 | 0.847 | 0.862 | 0.67 | 1.2
O=C(/C=C/c1ccc(O)cc1)c1ccc(O)cc1O [Isoliquiritigenin] | 0.936 | 1.2 | 1.16 | 0.82 | 0.786 | 0.885
CC(=O)Oc1ccccc1C(=O)Nc1ncc([N+](=O)[O-])s1 [Nitazoxanide] | 1.27 | 1.18 | 1.96 | 1.68 | 1.32 | 1.34
COc1cc([C@@H]2c3cc4c(cc3[C@@H](O[C@@H]3O[C@@H]5CO[C@@H](C)O[C@H]5[C@H](O)[C@H]3O)[C@H]3COC(=O)[C@H]23)OCO4)cc(OC)c1O [Etoposide] | 4.29 | 2.57 | 3.62 | 3.88 | 4.18 | 3.21
C[C@H](N[C@@H](CCc1ccccc1)C(=O)O)C(=O)N1CCC[C@H]1C(=O)O [Enalaprilat Dihydrate] | 1.22 | 1.17 | 0.803 | 0.927 | 0.793 | 1
CCCC1CC(C(=O)NC(C(C)Cl)C2OC(SC)C(O)C(O)C2O)N(C)C1 (stereo unspecified) [Clindamycin alcoholate] | 1.37 | 0.413 | 1.04 | 0.986 | 1.01 | 1.02
CCN(CC)CCCC(C)Nc1nc(C)cc(Nc2ccc3nc(C)cc(N)c3c2)n1 (stereo unspecified) | 0.637 | 0.976 | 0.753 | 0.932 | 2.01 | 1.16
CC(C)c1nc(CN(C)C(=O)N[C@H](C(=O)N[C@@H](Cc2ccccc2)C[C@H](O)[C@H](Cc2ccccc2)NC(=O)OCc2cncs2)C(C)C)cs1 [Ritonavir] | 1.49 | 1.26 | 1.08 | 1.35 | 1.58 | 1.77
C[C@H]1COc2c(N3CCN(C)CC3)c(F)cc3c(=O)c(C(=O)O)cn1c23 [Levofloxacin] | 1.07 | 1.12 | 0.658 | 0.922 | 0.532 | 1.03
CCCCC(O)c1ccccc1 (stereo unspecified) [Fenipentol] | 1.46 | 1.44 | 1.43 | 0.766 | 0.912 | 1.68
CN(C)C(=O)COC(=O)Cc1ccc(OC(=O)c2ccc(NC(=N)N)cc2)cc1 [Camostat Mesilate] | 1.16 | 0.62 | 1.08 | 0.645 | 0.823 | 1.71
C[C@@H]1C/C=C/C=C/C=C/C=C/[C@H](O[C@@H]2O[C@H](C)[C@@H](O)[C@H](N)[C@@H]2O)C[C@@H]2O[C@](O)(C[C@@H](O)C[C@H]3O[C@@H]3/C=C/C(=O)O1)C[C@H](O)[C@H]2C(=O)O [Natamycin] | 1.51 | 0.972 | 1.07 | 1.11 | 1.14 | 1.02
CN(C)/N=N/c1[nH]cnc1C(N)=O [Dacarbazine] | 1.42 | 0.981 | 1.94 | 1.25 | 2.73 | 0.871

Compound | Euclidean distance (786-O) | Euclidean distance (A549) | Euclidean distance (DU145) | Euclidean distance (FB) | Euclidean distance (HEPG2) | Euclidean distance (OVCAR4)
CCn1cc(C(=O)O)c(=O)c2cc(F)c(N3CCNCC3)nc21 [Enoxacin] | 1.03 | 0.783 | 1.59 | 0.837 | 2.02 | 1.35
Cc1cc(C#N)cc(C)c1Oc1nc(Nc2ccc(C#N)cc2)nc(N)c1Br [Etravirine (TMC125)] | 1.93 | 2.85 | 1.7 | 0.981 | 2.06 | 1.73
O=C(O)/C=C/c1ccc(O)cc1 [p-Coumaric Acid] | 1.47 | 0.995 | 0.894 | 0.846 | 1.05 | 0.854
O=C(O)c1cc(O)c2c(c1)[C@@H]([C@H]1c3cc(C(=O)O)cc(O)c3C(=O)c3c(O[C@@H]4O[C@H](CO)[C@@H](O)[C@H](O)[C@H]4O)cccc31)c1cccc(O[C@@H]3O[C@H](CO)[C@@H](O)[C@H](O)[C@H]3O)c1C2=O [Sennoside B] | 1.31 | 0.866 | 0.808 | 0.988 | 0.382 | 0.952
CNC(=C[N+](=O)[O-])NCCSCc1ccc(CN(C)C)o1 [Ranitidine] | 0.881 | 0.596 | 0.696 | 0.903 | 1.02 | 0.83
Cc1ccc(O)c([C@H](CCN(C(C)C)C(C)C)c2ccccc2)c1 [Tolterodine tartrate] | 1.87 | 0.728 | 0.897 | 1.13 | 1.19 | 1.58
CC(C)(Oc1ccc(C(=O)c2ccc(Cl)cc2)cc1)C(=O)O [Choline Fenofibrate] | 0.954 | 0.724 | 0.985 | 1.28 | 0.32 | 0.848
O=C(COc1ccc(C(=O)c2ccccc2)cc1)NC1CCN(Cc2ccccc2)CC1 [AdipoRon] | 0.958 | 0.958 | 0.661 | 0.817 | 1.11 | 0.793
C/C=C1\[C@H]2C=C(C)C[C@]1(N)c1ccc(=O)[nH]c1C2 [(-)-Huperzine A (HupA)] | 1.09 | 0.676 | 0.79 | 0.881 | 0.528 | 1.07
CC(C)C(=O)c1c(C(C)C)nn2ccccc12 [Ibudilast] | 0.973 | 0.58 | 0.981 | 0.71 | 0.459 | 1.29
OC(CN1CCN(c2cccc(Cl)c2)CC1)C(c1ccccc1)c1ccccc1 (stereo unspecified) | 1.08 | 1.33 | 0.908 | 1.03 | 0.858 | 1.16
Cc1cc(-c2ccc(CC(=O)Nc3ccc(-c4cccnc4)cc3)cc2)ccn1 | 1.31 | 1.03 | 0.823 | 1.02 | 0.787 | 1.36
COc1cc2nc(N(C)CCCNC(=O)C3CCCO3)nc(N)c2cc1OC (stereo unspecified) [Alfuzosin HCl] | 0.985 | 0.664 | 0.632 | 0.744 | 0.675 | 0.907
COC(=O)c1ccccc1O [Methyl salicylate] | 0.625 | 0.514 | 0.585 | 0.713 | 0.768 | 0.636
CN(NC(=O)CC(=O)NN(C)C(=S)c1ccccc1)C(=S)c1ccccc1 [Elesclomol (STA-4783)] | 5.12 | 5.4 | 4.86 | 6.42 | 1.29 | 6.01
COc1nc(C)cnc1NS(=O)(=O)c1cccnc1-c1ccc(-c2nnco2)cc1 [Zibotentan (ZD4054)] | 1.49 | 0.567 | 0.656 | 0.844 | 1.11 | 0.898
CNC[C@H](O)c1cccc(O)c1 [Phenylephrine HCl] | 1.46 | 0.809 | 0.788 | 1.34 | 0.549 | 0.844
CCCCC1OC(=O)c2ccccc21 (stereo unspecified) [3-n-Butylphathlide] | 1.36 | 0.948 | 0.834 | 1.38 | 0.575 | 1.15
NC(=O)c1cccc(-c2cccc(OC(=O)NC3CCCCC3)c2)c1 | 0.656 | 0.944 | 0.753 | 0.99 | 1.61 | 1.17
Cc1cnc(-c2cc(N3CCN(C(=O)CCS(C)(=O)=O)CC3)ncc2Cl)c(C)c1 | 0.761 | 1.09 | 1.04 | 1.23 | 0.662 | 1.03
COc1ccc2c3c1O[C@H]1C[C@@H](O)C=C[C@@]31CCN(C)C2 [Galanthamine] | 0.802 | 1.14 | 0.605 | 0.959 | 0.423 | 0.852
Cc1cccc(-c2[nH]ncc2-c2ccc3ncccc3n2)n1 | 0.773 | 0.733 | 0.91 | 1.15 | 0.71 | 0.807
Clc1ccc2nsnc2c1NC1=NCCN1 [Tizanidine] | 1.07 | 0.538 | 0.815 | 0.569 | 0.572 | 0.608
CO[C@@]1(NC(=O)Cc2cccs2)C(=O)N2C(C(=O)O)=C(COC(N)=O)CS[C@@H]21 [Cefoxitin sodium] | 1.26 | 0.874 | 1.51 | 1.02 | 0.857 | 0.983
N#CC1(c2ccc(NC(=O)c3cccnc3NCc3ccncc3)cc2)CCCC1 [Apatinib] | 0.955 | 1.12 | 0.92 | 2.3 | 1.34 | 0.799
